# Results filed as inconclusive are left out. Entries that show only a call come without a potency. The source made the active and inactive calls. Calls come from the whole dose curve; as a rule, active = well fitted inhibition curve with a large enough effect in the repeat runs; inconclusive = weak or mixed curves; inactive = no such curve, though single readings can be large or run the other way.
# Target: Cytochrome P450 1A2 (Homo sapiens) (UniProt P05177)
# Assay: Cytochrome P450 Family 1 Subfamily A Member 2 (CYP1A2) small molecule antagonists: luciferase reporter qHTS assay (AID 1671199); note: nearly all actives have a fitted effect of over 50% in size
# Conditions: P450-Glo CYP1A2 enzyme, luciferin luminescence, 1 h; series mostly up to 53 µM
# Text: National Center for Advancing Translational Sciences [NCATS]
# U.S. Environmental Protection Agency [EPA]
# National Institutes of Environmental Health Sciences [NIEHS]
# National Toxicology Program [NTP]
# U.S. Food and Drug Administration [FDA]
# Cytochrome P450 (CYP) enzymes are membrane-bound hemeproteins that play a key role in metabolism of drugs and xenobiotics. Evaluation of the effect of chemicals on CYP isozymes is useful to minimize the adverse drug reactions and toxicities in drug development process. Tox21 chemicals were tested for their effect on CYP enzyme activities by using P450-Glo (TM) screening systems (Promega Corporation, Madison, WI). These systems provide a luminescent method containing proluciferin substrates and are converted to luciferin products by CYP isozymes. The luciferin products formed are detected with a luciferin detection reagent, and the amount of light produced is proportional to CYP activity. P450-Glo (TM) CYP1A2 screening system (Catalog. No. V9770) was used to detect the compounds that interfere in CYP1A2 activity. The positive control compound used for CYP1A2 assay is furafylline (Sigma-Aldrich, St. Louis, MO).
# Tox21 Assay Protocol Summary:
# Two ul of enzyme-substrate mix was dispensed into medium binding white/solid 1536-well plates (Greiner Bio-One North America Inc., Monroe, NC) using a BioRaptr Flying Reagent Dispenser (FRD, Beckman Coulter, Brea, CA). Compounds dissolved in DMSO and positive control (furafyllline) were transferred to the assay plates at 23 nl using a Pintool station (Wako, San Diego, CA). The assay plates were incubated at room temperature for 10 min. Then 2 ul of NADPH regeneration solution was added to each well of the assay plates using an FRD and incubated at room temperature for 1 h. The reaction was stopped by adding 4 ul of detection reagent using an FRD and after 20 min incubation at room temperature the luminescence signal was measured using a ViewLux plate reader (Perkin Elmer, Shelton, CT). Data were expressed as relative luminescence units.
# Potency is the fitted concentration of half-maximal effect.
# Sequence of Cytochrome P450 1A2 (Homo sapiens) (P05177 whole entry, looked up): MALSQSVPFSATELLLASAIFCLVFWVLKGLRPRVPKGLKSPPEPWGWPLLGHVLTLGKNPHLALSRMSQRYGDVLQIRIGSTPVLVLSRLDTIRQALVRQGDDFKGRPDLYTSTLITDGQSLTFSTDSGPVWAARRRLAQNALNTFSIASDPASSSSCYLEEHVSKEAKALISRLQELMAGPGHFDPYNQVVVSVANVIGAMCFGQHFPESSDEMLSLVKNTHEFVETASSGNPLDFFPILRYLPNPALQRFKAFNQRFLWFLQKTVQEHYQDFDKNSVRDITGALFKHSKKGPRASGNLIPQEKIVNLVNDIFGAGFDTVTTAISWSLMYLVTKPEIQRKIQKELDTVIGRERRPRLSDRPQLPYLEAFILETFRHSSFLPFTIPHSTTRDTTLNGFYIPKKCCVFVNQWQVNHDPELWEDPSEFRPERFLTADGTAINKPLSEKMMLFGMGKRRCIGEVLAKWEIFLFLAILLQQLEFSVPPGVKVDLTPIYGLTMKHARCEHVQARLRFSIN
row,Compound,Potency
1,NC(=O)Cc1cccc(C(=O)c2ccccc2)c1N,15.5 µM (active)
2,Nc1cccc(S(=O)(=O)O)c1,inactive
3,CC1(C)C(=O)N(Cl)C(=O)N1Br,inactive
4,CCOC(=O)[C@H](CCc1ccccc1)N[C@@H](C)C(=O)N1Cc2cc(OC)c(OC)cc2C[C@H]1C(=O)O,inactive
5,CC(=O)Oc1cc(C(C)C)c(OCCN(C)C)cc1C,5.12 µM (active)
6,C[C@]12CCC(=O)C=C1CC[C@@H]1[C@@H]2CC[C@@]2(C)[C@H]1CC[C@]2(O)C(=O)CO,inactive
7,CCN(O)CC,inactive
8,C1CSCCS1,inactive
9,COc1ccccc1OCC(O)COC(N)=O (stereo not given),inactive
10,Nc1ccc2ccccc2c1S(=O)(=O)O,3.24 µM (active)
11,CCCCNCCCC,inactive
12,COc1cc(N)c(Cl)cc1C(=O)NC1CCN(Cc2ccccc2)CC1,inactive
13,CC(=O)N(CC(O)CN(C(C)=O)c1c(I)c(C(=O)NCC(O)CO)c(I)c(C(=O)NCC(O)CO)c1I)c1c(I)c(C(=O)NCC(O)CO)c(I)c(C(=O)NCC(O)CO)c1I (stereo not given),inactive
14,COC(=O)c1ccc2cc(C(=O)OC)ccc2c1,2.58 µM (active)
15,COc1ccc(S(=O)(=O)Nc2nnc(CC(C)C)s2)cc1,inactive
16,Cc1ccc(C)c(N)c1,35.6 µM (active)
17,CCCOCCC,inactive
18,FC(F)(F)C(Cl)(Cl)Cl,inactive
19,Cc1c(C(=O)NCCO)[n+](=O)c2ccccc2n1[O-],inactive
20,Cc1c(N)cccc1N,23 µM (active)

row,Compound,Potency
1,CCCCCCn1c(=O)c2c(ncn2C)n(C)c1=O,15.5 µM (active)
2,COC(=O)c1ccc(OC)cc1,35.6 µM (active)
3,FC(F)(F)C(F)(F)C(F)(F)C(F)(F)C(F)(F)C(F)(F)C(F)(F)C(F)(F)Br,inactive
4,Cc1cccc(C)c1NC(=O)CN1CCCCCC1,inactive
5,C[C@@H]1CN(c2c(F)c(N)c3c(=O)c(C(=O)O)cn(C4CC4)c3c2F)C[C@H](C)N1,inactive
6,O=c1[nH]c(=O)n([C@H]2C[C@H](O)[C@@H](CO)O2)cc1C(F)(F)F,inactive
7,OCCN(CCO)c1ccccc1,inactive
8,CCC(=O)Nc1ccc(O)cc1,inactive
9,NS(=O)(=O)c1cc(-c2nn[nH]n2)c(NCc2cccs2)cc1Cl,inactive
10,O=C1C=CC(=O)O1,inactive
11,Cc1ccccc1C(=O)Nc1ccc(C(=O)N2CCCC(O)c3cc(Cl)ccc32)c(C)c1 (stereo not given),inactive
12,OCCN1CCN(CCO)CC1,inactive
13,CCOC(=O)NCCC[Si](OCC)(OCC)OCC,inactive
14,NC(=O)NS(=O)(=O)c1ccc(Cl)cc1,inactive
15,CC(=O)O[C@H]1CC[C@@]2(C)C(=CC[C@@H]3[C@@H]2CC[C@]2(C)C(C(C)=O)=CC[C@@H]32)C1,inactive
16,O=C(O)C(=O)Cc1c[nH]c2ccccc12,35.6 µM (active)
17,Oc1ccccc1C=NCc1ccccc1,inactive
18,CCc1cc2cc(OC)c(OC)cc2c(Cc2ccccc2)n1,6.45 µM (active)
19,CS(=O)(=O)c1ccc([C@@H](O)[C@@H](CF)NC(=O)C(Cl)Cl)cc1,inactive
20,CN1CCN(N)CC1,inactive
